Structures are written as SMILES. “And” between values parts separate entries of the source, which are not always exact repeats. Equal entries are not always repeated. Results filed as inconclusive are left out. Where a structure was tested more than once in an assay, its records may differ in their call. The source made the active and inactive calls. Unless noted, the call rests on the fitted dose curve; in most records, active means well fitted curve in the direction sought with a large enough effect in the repeat runs; inconclusive means weak or mixed curves; inactive means no such curve, though single readings can be large; an effect the other way counts as inactive or inconclusive.

Consider 13 molecules from PubChem BioAssay (Tox21).

The nature of assay [1]: qHTS assay to identify small molecule antagonists of the TGF-beta/Smad signaling pathway - cell viability counter screen (AID 1346824). Further: nearly all actives have a fitted effect of over 50% in size. Further: potency means the concentration at half of the fitted maximal effect. The essentials: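 SBE-bla HEK 293T cells were plated overnight at 37 C, then given compounds in DMSO plus TGF-beta1 (added as 0.25 ng/mL solution) for 5 hr. After the bla read, CellTiter-Glo was added to the same wells and luminescence read after 30 min at room temperature.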

The nature of assay [2]: qHTS assay to identify small molecule agonists of the TGF-beta/Smad signaling pathway - cell viability counter screen (AID 1346829). Further: nearly all actives have a fitted effect of over 45% in size. Further: potency means the concentration at half of the fitted maximal effect. On activity change, negative = cytotoxicity: top concentration of the series differs between compounds. The essentials:
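Same-well cytotoxicity: CellTiter-Glo added after the 2 hr room-temperature beta-lactamase substrate step, luminescence measured 30 min later; cells had 5 hr of compound at 37 C.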

A short description of assay [3]: qHTS assay to identify small molecule agonists of the TGF-beta/Smad signaling pathway (AID 1346859; active means well fitted activation curve with a large enough effect in the signal ratio in the repeat runs, not every such curve was filed as active; the % refers to the signal ratio; further: series mostly up to about 77 µM). The essentials:
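Screening used HEK 293T SBE-bla cells at 4,000/well. Test agents: 5 hr, 37 C. Detection: FRET substrate, 2 hr RT, then excitation 405 nm with emissions at 460 and 530 nm.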

Assay [4] is described as follows: Human pregnane X receptor (PXR) small molecule agonists, qHTS cell viability counter screen (AID 1346977). Further: nearly all actives have a fitted effect of over 50% in size. Further: potency means the concentration at half of the fitted maximal effect. An outline of the steps:
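In each well, the PXR reporter HepG2 line was checked for viability: CellTiter-Fluor reagent added 23hr post-dosing, fluorescence read after 1hr incubation at 37C.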

Assay [5] in a line: Caspase-3/7 induction in CHO-K1 cells by small molecules, qHTS cell viability counter screen (AID 1346979). Further: nearly all actives have a fitted effect of over 35% in size. Further: potency means the concentration at half of the fitted maximal effect. An outline of the steps:
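Following a 5hr settling period, CHO-K1 cells at 1,500 per well received DMSO-dissolved compounds. Cell viability was quantified 16hr later by CellTiter-Fluor fluorescence, measured after 1hr with reagent at 37C.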

A short description of assay [6]: Caspase-3/7 induction in CHO-K1 cells by small molecules, qHTS assay (AID 1346980). Further: nearly all actives have a fitted effect of over 15% in size. Further: potency means the concentration at half of the fitted maximal effect. An outline of the steps: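 Wild-type cells were seeded at 1,500 per well and settled 5 hr at 37 C, 5% CO2, then exposed to DMSO-dissolved compounds for 17 hr. Caspase-Glo 3/7 reagent was added, and luminescence was read after 30min at room temperature.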
The nature of assay [7]: Caspase-3/7 induction in HepG2 cells by small molecules, qHTS cell viability counter screen (AID 1346981). Further: nearly all actives have a fitted effect of over 30% in size. Further: potency means the concentration at half of the fitted maximal effect. On activity change, negative = cytotoxicity: series mostly up to about 92 µM. An outline of the steps: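 After a 5-hr attachment period at 37 C and 5% CO2, wild-type HepG2 cells received compounds in DMSO. Sixteen hours later CellTiter-Fluor was dispensed and the fluorescent signal quantified after a further hour.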
The target of assay [8] is Cytochrome P450 2D6 (Homo sapiens) (UniProt P10635). Nature of the assay: Cytochrome P450 Family 2 Subfamily D Member 6 (CYP2D6) small molecule antagonists: luciferase reporter qHTS assay (AID 1671196). Further: nearly all actives have a fitted effect of over 50% in size. Further: potency means the concentration at half of the fitted maximal effect. On activity change, negative = inhibition: series mostly up to about 120 µM. The essentials:
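Room-temperature luminescent CYP2D6 activity assay: compound preincubated 10 min with enzyme–substrate mix, NADPH-initiated reaction 1 h, detection reagent 20 min before reading.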

A short description of assay [9]: qHTS assay to identify small molecule agonists of the progesterone receptor (PR) signaling pathway - cell viability counter screen (AID 1346799; calls by dose curve; further: nearly all actives have a fitted effect of over 45% in size; further: potency means the concentration at half of the fitted maximal effect). An outline of the steps:
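Multiplexed viability read: CellTiter-Glo luminescence, 30 min RT, following LiveBLAzer FRET measurement on PR-UAS-bla HEK293T cells exposed to compounds 16 hr.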

For assay [10], the target named is Thyrotropin-releasing hormone receptor (Homo sapiens) (UniProt P34981). The assay is described as follows: qHTS assay to identify small molecule antagonists of the thyrotropin-releasing hormone receptor (TRHR) signaling pathway (AID 1346877; active means well fitted inhibition curve with a large enough effect in the repeat runs, not every such curve was filed as active; further: series mostly up to about 51 µM). An outline of the steps:
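Calcium signal in dye-loaded TRHR/HEK293 cells; compounds added 5 min before TRH (1 nM final); fluorescence monitored 3 min at 1 s steps.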

Assay [11] has the same target. Nature of the assay: qHTS assay to identify small molecule agonists of the thyrotropin-releasing hormone receptor (TRHR) signaling pathway (AID 1346891; calls by dose curve; further: series mostly up to about 58 µM). The essentials:
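Readout was intracellular calcium fluorescence in TRHR-Hek293 cells. Cells were incubated 18 h, dye-loaded 2 h at 37 °C, and treated with compound in agonist mode.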

Assay [12] is described as follows: Caspase-3/7 induction in HepG2 cells by small molecules, qHTS assay (AID 1346978). Further: nearly all actives have a fitted effect of over 15% in size. Further: potency means the concentration at half of the fitted maximal effect. The essentials: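 Wild-type HepG2 cells (2,000/well) were settled 5 h at 37 C, 5% CO2, then exposed to compounds in DMSO for 17 h. Caspase-3/7 activity was read by luminescence 30 min after adding Caspase-Glo 3/7 reagent at room temperature.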
Assay [13] addresses Nuclear receptor subfamily 1 group I member 2 (Homo sapiens) (UniProt O75469). The assay is described as follows: Human pregnane X receptor (PXR) small molecule agonists, qHTS assay (AID 1346982). Further: nearly all actives have a fitted effect of over 35% in size. Further: potency means the concentration at half of the fitted maximal effect. An outline of the steps:
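Tox21 qHTS; PXR-Luc HepG2; compounds pinned from DMSO; 24 hr, 37 C; ONE-Glo luciferase detection, 30 min room temperature.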

For assay [14], the target named is Cytochrome P450 2C19 (Homo sapiens) (UniProt P33261). The assay is described as follows: Cytochrome P450 Family 2 Subfamily C Member 19 (CYP2C19) small molecule antagonists: luciferase reporter qHTS assay (AID 1671197). Further: nearly all actives have a fitted effect of over 65% in size. Further: potency means the concentration at half of the fitted maximal effect. On activity change, negative = inhibition: series mostly up to about 120 µM. An outline of the steps: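 Quantitative high-throughput screen of the Tox21 library using CYP2C19 with proluciferin substrate. Reaction: NADPH regeneration, 37C, 1 h, after 10 min compound preincubation at room temperature. Readout: luminescence.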
Cytochrome P450 2C19 (Homo sapiens), sequence (P33261 whole entry, looked up): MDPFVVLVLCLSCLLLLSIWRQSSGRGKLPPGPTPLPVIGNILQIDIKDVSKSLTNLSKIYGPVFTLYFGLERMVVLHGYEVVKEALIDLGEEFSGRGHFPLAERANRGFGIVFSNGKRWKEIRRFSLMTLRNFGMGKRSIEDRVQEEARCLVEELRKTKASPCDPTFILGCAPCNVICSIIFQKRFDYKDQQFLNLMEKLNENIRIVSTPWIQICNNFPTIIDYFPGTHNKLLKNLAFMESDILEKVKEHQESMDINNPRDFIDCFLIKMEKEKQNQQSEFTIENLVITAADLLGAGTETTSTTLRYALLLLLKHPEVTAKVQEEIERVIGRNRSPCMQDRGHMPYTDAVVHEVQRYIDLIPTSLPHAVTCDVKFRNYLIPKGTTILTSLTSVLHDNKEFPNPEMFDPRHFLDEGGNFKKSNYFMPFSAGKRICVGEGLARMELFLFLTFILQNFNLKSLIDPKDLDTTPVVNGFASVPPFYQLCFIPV

Assay [15] addresses Nuclear receptor subfamily 1 group I member 2 (Rattus norvegicus) (UniProt Q9R1A7). The assay is described as follows: Rat pregnane X receptor (rPXR) activation by small molecules, qHTS assay (AID 1346983). Further: nearly all actives have a fitted effect of over 20% in size. To be noted: rPXR luciferase reporter cells, One-Glo luminescence, 24 h; max activation: stronger effect = higher value. An outline of the steps:
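Cell-based rPXR luciferase reporter assay, 2,000 cells per well, rested 5hr at 37 C before compound addition in DMSO, then 24 hr at 37 C. One-Glo reagent was added and luminescence read after 30 min at room temperature.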

Assay [16] can be described thus: qHTS assay to identify small molecule antagonists of the progesterone receptor (PR) signaling pathway - cell viability counter screen (AID 1346798). Further: nearly all actives have a fitted effect of over 50% in size. Further: potency means the concentration at half of the fitted maximal effect. On activity change, negative = cytotoxicity: series mostly up to about 92 µM. An outline of the steps: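 In the same plates used for the beta-lactamase readout, cell viability of compound- and R5020-treated PR-UAS-bla HEK293T cells (16 hr, 37C) was assessed by CellTiter-Glo luminescence.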
On the % scale 0 is the no-effect control and ±100 the full control effect.

Nuclear receptor subfamily 1 group I member 2 (Homo sapiens), sequence (O75469 whole entry, looked up): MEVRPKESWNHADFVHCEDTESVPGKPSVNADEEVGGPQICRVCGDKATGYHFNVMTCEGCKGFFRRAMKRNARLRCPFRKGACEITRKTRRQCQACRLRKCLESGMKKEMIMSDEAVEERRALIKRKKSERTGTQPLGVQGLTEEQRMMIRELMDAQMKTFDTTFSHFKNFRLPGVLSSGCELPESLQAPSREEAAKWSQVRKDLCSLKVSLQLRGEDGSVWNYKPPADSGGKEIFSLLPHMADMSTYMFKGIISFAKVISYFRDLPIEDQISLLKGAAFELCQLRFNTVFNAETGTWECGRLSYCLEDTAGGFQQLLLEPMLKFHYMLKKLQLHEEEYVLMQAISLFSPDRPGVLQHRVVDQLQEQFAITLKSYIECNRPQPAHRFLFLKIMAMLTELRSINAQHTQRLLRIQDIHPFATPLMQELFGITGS
Cytochrome P450 2D6 (Homo sapiens), sequence (P10635 whole entry, looked up): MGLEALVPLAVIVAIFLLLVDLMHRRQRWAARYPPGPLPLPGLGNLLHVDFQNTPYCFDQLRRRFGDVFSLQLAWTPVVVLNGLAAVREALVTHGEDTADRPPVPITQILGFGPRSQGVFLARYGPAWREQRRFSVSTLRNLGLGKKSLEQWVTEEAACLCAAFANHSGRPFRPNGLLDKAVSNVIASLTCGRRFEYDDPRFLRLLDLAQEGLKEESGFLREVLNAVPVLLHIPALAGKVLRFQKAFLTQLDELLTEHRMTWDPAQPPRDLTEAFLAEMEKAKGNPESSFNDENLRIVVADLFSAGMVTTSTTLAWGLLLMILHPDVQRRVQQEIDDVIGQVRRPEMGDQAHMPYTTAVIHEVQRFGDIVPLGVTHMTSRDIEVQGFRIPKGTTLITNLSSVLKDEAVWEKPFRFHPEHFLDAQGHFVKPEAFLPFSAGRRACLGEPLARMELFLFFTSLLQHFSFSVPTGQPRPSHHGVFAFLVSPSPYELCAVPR
Thyrotropin-releasing hormone receptor (Homo sapiens), sequence (P34981 whole entry, looked up): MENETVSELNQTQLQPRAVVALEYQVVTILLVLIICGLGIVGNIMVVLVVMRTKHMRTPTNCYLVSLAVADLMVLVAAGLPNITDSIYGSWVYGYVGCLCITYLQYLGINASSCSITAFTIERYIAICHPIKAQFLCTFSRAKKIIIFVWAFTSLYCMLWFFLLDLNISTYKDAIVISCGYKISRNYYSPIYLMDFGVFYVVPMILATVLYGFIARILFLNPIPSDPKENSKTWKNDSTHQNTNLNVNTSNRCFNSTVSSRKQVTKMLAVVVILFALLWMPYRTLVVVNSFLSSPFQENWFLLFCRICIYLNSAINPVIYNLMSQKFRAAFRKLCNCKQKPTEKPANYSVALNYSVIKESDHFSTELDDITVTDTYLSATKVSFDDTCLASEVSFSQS
Nuclear receptor subfamily 1 group I member 2 (Rattus norvegicus), sequence (Q9R1A7 whole entry, looked up): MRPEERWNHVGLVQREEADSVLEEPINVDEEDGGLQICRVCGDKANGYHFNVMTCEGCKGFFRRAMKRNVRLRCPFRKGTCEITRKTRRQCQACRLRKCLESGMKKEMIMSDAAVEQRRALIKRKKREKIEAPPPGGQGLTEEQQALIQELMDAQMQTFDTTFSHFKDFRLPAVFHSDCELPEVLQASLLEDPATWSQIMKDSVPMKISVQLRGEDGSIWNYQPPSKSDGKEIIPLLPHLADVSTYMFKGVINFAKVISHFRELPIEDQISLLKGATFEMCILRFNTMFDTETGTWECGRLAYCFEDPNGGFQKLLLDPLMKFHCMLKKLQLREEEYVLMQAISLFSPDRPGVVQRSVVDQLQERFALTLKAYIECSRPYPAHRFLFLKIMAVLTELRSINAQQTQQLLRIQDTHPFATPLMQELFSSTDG

For `Brc1ccccc1-c1ccccc1`, the Potency entry in [1], in [2], in assay [3], in assay [4], in [5] and in [6] was “inactive” each time. In addition, in assay [7], the Potency result was “inactive”. The Potency in assay [8] is 75.4 µM (active).
In the case of `O=S(O)O`, the activity change, negative = cytotoxicity in assay [9] is -3.11% [at 19 µM] (inactive); in [2], -1.2% [at 15.8 µM] (inactive); in assay [4] it was 6.89% [at 19 µM] (inactive); in assay [5], 9.18% [at 19 µM] (inactive); in [7] it was -4.78% [at 19 µM] (inactive). Further, the activation was -2.31% [at 15.8 µM] (inactive) in assay [3], 0.0945% [at 11.8 µM] (inactive) in [11] and 8.59% [at 19 µM] (inactive) in assay [13]. In addition, in assay [10], the activity, negative = inhibition was 0.51% [at 10.5 µM] (inactive). Besides, the caspase activation in assay [12] is -0.246% [at 19 µM] (inactive). For the same molecule, the caspase-3/7 activation in [6] is 0.497% [at 19 µM] (inactive). Besides, the activity change, negative = inhibition in [8] is -20.2% [at 23.6 µM] (inactive); in assay [14], 0.673% [at 23.6 µM] (inactive).
`CCCCCCOc1cc(C)c(O)c(C)c1C`: the Potency result in assay [2], in [3], in [10] and in assay [11] was “inactive” each time. Moreover, the Potency in [4] is 61.9 µM (active); in [12] it was 49.2 µM (active); in assay [13], 34.8 µM (active); in assay [8] it was 25.5 µM (active); in assay [14], 2.02 µM (active).
With `CCCCCCCCCCOCC(O)CN` (stereo unspecified), the Potency in assay [9] was 29.8 µM (active); in assay [4], 26.6 µM (active); in assay [12], 29.8 µM (active); in [5] it was 33.5 µM (active); in assay [8], 6.92 µM (active); in assay [14], 6.92 µM (active). Also, the Potency entry in [1], in assay [3], in assay [10], in assay [11] and in [13] was “inactive” in each case. In addition, the max activation in [15] is -17.7% (inactive).
Regarding `Clc1ccccc1CN1CCc2sccc2C1`, the Potency result in [16], in assay [9], in assay [2], in assay [10], in assay [11] and in [4] was “inactive” throughout. Besides, the Potency entry in [12], in assay [5], in assay [6] and in assay [7] was “inactive” throughout.
As to `C=C1C(C)(C)[C@@]2(Cl)C(Cl)[C@]1(Cl)C(Cl)(Cl)C2(Cl)Cl` (stereo partly specified), the Potency result in assay [1], in [2], in assay [3] and in assay [12] was “inactive” throughout. For the same molecule, the Potency in [5] is 60 µM (active); in [6], 60 µM (active); in [13] it was 10.7 µM (active); in assay [8], 31.1 µM (active); in [14] it was 1.96 µM (active).
Take `CN(C)CCCN1c2ccccc2CCc2ccccc21`: the Potency in assay [9] is 21.7 µM (active) and inactive; in [4] it was 30.6 µM (active) and 23.7 µM (active). Besides, the Potency entry in assay [2], in assay [10], in assay [11], in [12] and in assay [6] was “inactive” each time.
`O=C(O)CCn1c2c(c3ccccc31)C[C@H](NS(=O)(=O)c1ccc(F)cc1)CC2`: the Potency entry in [16], in assay [9], in [2], in [4], in assay [12] and in assay [5] was “inactive” in each case. Besides, the Potency result in assay [6], in [7] and in assay [8] was “inactive” throughout.
On to `Cc1oc(-c2ccccc2)nc1CCOc1ccc(C[C@H](Nc2ccccc2C(=O)c2ccccc2)C(=O)O)cc1`, for which the Potency in [9] was 27.3 µM (active); in assay [4], 54.5 µM (active); in [5], 30.6 µM (active). Also, the Potency entry in assay [1], in [2] and in assay [8] was “inactive” throughout.
On to `CCCCCCCCCCCCCC[n+]1ccccc1`, for which the Potency in assay [16] was 54.5 µM (active); in [1], 54.9 µM (active); in [4], 8.63 µM (active); in assay [5] it was 27.3 µM (active); in [7] it was 27.3 µM (active); in [13] it was 8.63 µM (active). Also, the Potency in assay [8] was 1.78 µM (active). Further, in assay [6], the Potency result is “inactive”.
With `O=C1C=CC(=O)N1c1ccccc1`, the Potency in assay [16] is 68.6 µM (active); in assay [9], 61.1 µM (active); in [4], 48.6 µM (active); in [5], 9.69 µM (active); in assay [7], 61.1 µM (active); in assay [14] it was 20 µM (active). Moreover, the Potency result in assay [3], in assay [10], in [11], in assay [12], in assay [6] and in [13] was “inactive” in each case.
`CC(C)(C)CC(C)(C)c1ccccc1O`: the Potency is 31.1 µM (active) in assay [1]; 49.2 µM (active) in assay [2]; 70.8 µM (active) in [4]; 48.8 µM (active) in assay [12]; 61.4 µM (active) in assay [5]; 61.4 µM (active) in assay [7]. For the same molecule, the Potency in assay [13] was 21.8 µM (active). The Potency entry in assay [14] is “inactive”.
In the case of `CC(=O)OC(OC(C)=O)c1ccc([N+](=O)[O-])o1`, the Potency in assay [4] was 49.4 µM (active); in [5] it was 15.6 µM (active); in assay [7] it was 62.2 µM (active); in assay [13], 24.8 µM (active). In [6], the Potency entry was “inactive”.
